The record followed here is article PMC9911399, “Two distinct binding modes provide the RNA-binding protein RbFox with extraordinary sequence specificity”.

Where a chain is given by its changes, count along the chain named. In all, about 16,000 sequences were measured (“ka relative to ugcaugu”: median about 0.096, highest 2% from about 0.35 on). Shown is part of a subset that was picked to be rich in the highest values.

The labels stand for the following.
B1: GGUCGGG (DNA:RNA)
RNA: GGGAGACCGGAAUUCAGAUUGUCCGGUCGGGUUAAAUCCCGUCGUAGCCACCA
DNA 1: CAATCTGAATTCCGGTCTCCC
DNA 2: TGGTGGCTACGACGGGATT
B2: GGGACGG (DNA:RNA)
RNA: B1 RNA with U27G, C28A, G29C
DNA 1: CAATCTGAATTCCGGTCTCCC
DNA 2: TGGTGGCTACGACGGGATT
B3: GGUUUUU (DNA:RNA)
RNA: B1 RNA with C28U, G29U, G30U, G31U
DNA 1: CAATCTGAATTCCGGTCTCCC
DNA 2: TGGTGGCTACGACGGGATT
B4: GGUUUGU (DNA:RNA)
RNA: B1 RNA with C28U, G29U, G31U
DNA 1: CAATCTGAATTCCGGTCTCCC
DNA 2: TGGTGGCTACGACGGGATT
B5: CGGUUUG (DNA:RNA)
RNA: B1 RNA with G25C, U27G, C28U, G29U, G30U
DNA 1: CAATCTGAATTCCGGTCTCCC
DNA 2: TGGTGGCTACGACGGGATT
B6: GGUUUGG (DNA:RNA)
RNA: B1 RNA with C28U, G29U
DNA 1: CAATCTGAATTCCGGTCTCCC
DNA 2: TGGTGGCTACGACGGGATT
B7: GGUUUUG (DNA:RNA)
RNA: B1 RNA with C28U, G29U, G30U
DNA 1: CAATCTGAATTCCGGTCTCCC
DNA 2: TGGTGGCTACGACGGGATT
B8: GUCCGGU (DNA:RNA)
RNA: B1 RNA with G26U, U27C, G31U
DNA 1: CAATCTGAATTCCGGTCTCCC
DNA 2: TGGTGGCTACGACGGGATT
B9: UACCCGA (DNA:RNA)
RNA: B1 RNA with G25U, G26A, U27C, G29C, G31A
DNA 1: CAATCTGAATTCCGGTCTCCC
DNA 2: TGGTGGCTACGACGGGATT
B10: GGUCCCA (DNA:RNA)
RNA: B1 RNA with G29C, G30C, G31A
DNA 1: CAATCTGAATTCCGGTCTCCC
DNA 2: TGGTGGCTACGACGGGATT
B11: GGAGCAG (DNA:RNA)
RNA: B1 RNA with U27A, C28G, G29C, G30A
DNA 1: CAATCTGAATTCCGGTCTCCC
DNA 2: TGGTGGCTACGACGGGATT
B12: GAAAUGC (DNA:RNA)
RNA: B1 RNA with G26A, U27A, C28A, G29U, G31C
DNA 1: CAATCTGAATTCCGGTCTCCC
DNA 2: TGGTGGCTACGACGGGATT
B13: UGAAUGC (DNA:RNA)
RNA: B1 RNA with G25U, U27A, C28A, G29U, G31C
DNA 1: CAATCTGAATTCCGGTCTCCC
DNA 2: TGGTGGCTACGACGGGATT
B14: GUAAUGC (DNA:RNA)
RNA: B1 RNA with G26U, U27A, C28A, G29U, G31C
DNA 1: CAATCTGAATTCCGGTCTCCC
DNA 2: TGGTGGCTACGACGGGATT
B15: GAUUGCU (DNA:RNA)
RNA: B1 RNA with G26A, C28U, G30C, G31U
DNA 1: CAATCTGAATTCCGGTCTCCC
DNA 2: TGGTGGCTACGACGGGATT
B16: GGAAUGC (DNA:RNA)
RNA: B1 RNA with U27A, C28A, G29U, G31C
DNA 1: CAATCTGAATTCCGGTCTCCC
DNA 2: TGGTGGCTACGACGGGATT
B17: GCAAUGC (DNA:RNA)
RNA: B1 RNA with G26C, U27A, C28A, G29U, G31C
DNA 1: CAATCTGAATTCCGGTCTCCC
DNA 2: TGGTGGCTACGACGGGATT
B18: GAAUUGC (DNA:RNA)
RNA: B1 RNA with G26A, U27A, C28U, G29U, G31C
DNA 1: CAATCTGAATTCCGGTCTCCC
DNA 2: TGGTGGCTACGACGGGATT
B19: GAAUGCU (DNA:RNA)
RNA: B1 RNA with G26A, U27A, C28U, G30C, G31U
DNA 1: CAATCTGAATTCCGGTCTCCC
DNA 2: TGGTGGCTACGACGGGATT
B20: CGAAUGC (DNA:RNA)
RNA: B1 RNA with G25C, U27A, C28A, G29U, G31C
DNA 1: CAATCTGAATTCCGGTCTCCC
DNA 2: TGGTGGCTACGACGGGATT
B21: UAAAUGC (DNA:RNA)
RNA: B1 RNA with G25U, G26A, U27A, C28A, G29U, G31C
DNA 1: CAATCTGAATTCCGGTCTCCC
DNA 2: TGGTGGCTACGACGGGATT
B22: UUAAUGC (DNA:RNA)
RNA: B1 RNA with G25U, G26U, U27A, C28A, G29U, G31C
DNA 1: CAATCTGAATTCCGGTCTCCC
DNA 2: TGGTGGCTACGACGGGATT
B23: GAUGCUU (DNA:RNA)
RNA: B1 RNA with G26A, C28G, G29C, G30U, G31U
DNA 1: CAATCTGAATTCCGGTCTCCC
DNA 2: TGGTGGCTACGACGGGATT

The experiment concerns the target T1, RBFOX1 RRM RbFoxmut (Fox-RRM*) (Homo sapiens, UniProt Q9NWB1 109-208, R118D;E147R;N151S;E152T).
T1 sequence: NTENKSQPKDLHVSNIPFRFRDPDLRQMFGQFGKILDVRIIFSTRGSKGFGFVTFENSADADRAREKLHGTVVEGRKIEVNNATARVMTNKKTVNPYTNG
As to the kind of experiment: EMSA; HiTS-Eq, 1 nM pool, 10 min; buffer printed only for the single-RNA assays: 10 mM Tris pH 7.5, 150 mM NaCl, 3.4 mM EDTA, 0.001% NP-40, 30 C. The conditions noted are these: tags: His6 N-terminal (pET28a); label: 5' 32P. In a few lines:
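Purified RbFox RRM, wild type or mutant, was incubated for 10 min in 50 µL with 1 nM of a 5′-radiolabelled RNA pool carrying 7 randomized nucleotides, whose flanks were annealed to DNA oligonucleotides, over a series of increasing protein concentrations. Unbound RNA was resolved on 8% native PAGE, cut out, reverse-transcribed, barcoded by PCR and sequenced on an Illumina HiSeq 2500. Relative association constants were derived from changes in read counts for each RNA species versus the control reaction and normalised to the cognate motif.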
Background: A gel shift assay detects complexes by their altered migration in electrophoresis.
For B1, the binding signal is 0.0602 KA relative to UGCAUGU.
The result for B2 reads 0.0996 KA relative to UGCAUGU; that for B3, 0.056 KA relative to UGCAUGU.
The result for B4 reads 0.366 KA relative to UGCAUGU.
B5: the binding signal is 0.633 KA relative to UGCAUGU.
The result for B6 reads 0.277 KA relative to UGCAUGU.
Turning to B7, the binding signal was 0.191 KA relative to UGCAUGU.
Regarding B8, the binding signal was 0.132 KA relative to UGCAUGU.
Then B9, with 0.066 KA relative to UGCAUGU.
The result for B10 reads 0.0504 KA relative to UGCAUGU.
The result for B11 reads 0.0829 KA relative to UGCAUGU.
As for B12, the binding signal was 0.072 KA relative to UGCAUGU.
Then B13, with 0.485 KA relative to UGCAUGU.
As for B14, the binding signal was 0.127 KA relative to UGCAUGU.
The result for B15 reads 0.141 KA relative to UGCAUGU.
The result for B16 reads 0.686 KA relative to UGCAUGU; that for B17, 0.0545 KA relative to UGCAUGU; that for B18, 0.119 KA relative to UGCAUGU.
Then B19, with 0.634 KA relative to UGCAUGU; and B20, with 0.856 KA relative to UGCAUGU.
B21: the binding signal was 0.0677 KA relative to UGCAUGU.
As for B22, the binding signal is 0.118 KA relative to UGCAUGU.
Regarding B23, the binding signal is 0.0831 KA relative to UGCAUGU.
